According to PubChem BioAssay AID652141 (The Scripps Research Institute Molecular Screening Center, 2013):
Hit rate of the full screen: of about 5,600 compounds, about 4,500 (80%) were called active. The set was probably picked from earlier hits. A selection follows. Values without a mark were called inactive. Cut-off read from the data, not from the text of the source: active = inhibition above about 10%; inactive = the rest.

Assay: GDH-TPI coupling enzyme inhibitors, artefact control for M. tuberculosis FBA inhibitor project, biochemical, fluorescence, high throughput (AID 652141)
Details: GDH-TPI coupled enzyme counterscreen, at 1 µM, hits give high values

Compound | inhibition
O=C(O)/C=C/c1cn(-c2ccccc2)nc1-c1cccs1 | 76.6% (active)
CC(C)n1c(-c2cccs2)nc2ccccc21 | 68.4% (active)
CN1CCN(CCCNC(=O)c2ccc(/C=C3\Oc4ccccc4N(Cc4ccc(Cl)cc4)C3=O)cc2)CC1 | -4.56%
CC(=O)Nc1ccc(-c2nc3ccccc3o2)cc1 | -2.16%
CCCCN(CCCC)CC(O)Cn1c2ccccc2c(=O)c2ccccc21 (stereo not drawn) | 87.8% (active)
CCN(CC)c1ccc2cc(C(=O)O)c(=O)oc2c1 | 17.4% (active)
COc1ccc2oc(=O)c(C(=O)N3CCCC3)cc2c1 | 99.7% (active)
COCCCn1c(C(=O)NC2CCCCC2)cc2c(=O)n3cccc(C)c3nc21 | 53.1% (active)
C=CCn1cc(-c2cccc(C(F)(F)F)c2)cc(C#N)c1=O | -2.28%
CC(=O)c1sc2nc(SCC(=O)N3CCCCC3)[nH]c(=O)c2c1C | 55.4% (active)
CN(CCc1ccccn1)S(=O)(=O)c1ccc2c3c(cccc13)C(=O)N2 | 103% (active)
C[C@H]1CN([C@@H](C)CO)C(=O)c2cc(Br)cnc2O[C@H]1CN(C)S(=O)(=O)c1cccs1 | 2.73%
CC(Nc1nc(N2CCOCC2)nc2ccccc12)c1ccccc1 (stereo not drawn) | 31% (active)
CC(C)(C)NC(=O)COc1ccc(CNc2ccc3[nH]c(=O)[nH]c3c2)cc1 | 2.64%
COC(=O)c1c(-c2ccsc2)oc2ccc(-c3cc(OC)c(OC)c(OC)c3)cc12 | -4.81%
O=c1oc2ccccc2cc1-c1cn(-c2ccccc2)c(=S)[nH]1 | 13.5% (active)
COc1ccc2c(c1OC)C(=O)N(c1ncn[nH]1)C2 | 53% (active)
CN(C(=O)c1cc2c(=O)n3ccccc3nc2s1)C1CCCCC1 | 46.3% (active)
Cc1ccc(S(=O)(=O)N2C[C@@H](C)[C@]3(C2)[C@H](O)[C@H](OC(=O)NCc2ccccc2)C[C@H]2C(=O)N(c4ccccc4)C(=O)[C@H]23)cc1 | -1.04%
CC(C)CN1CCNC(=O)C1CC(=O)N(C)CC1CCOCC1 (stereo not drawn) | 106% (active)
Cc1ccc(NC(=O)CN(C)C(=O)COC(=O)c2nccnc2N)cc1 | -3.67%

Compound | inhibition
COCCNc1nc(-n2nc(C)cc2C)nc2sc3c(c12)CCCC3 | 97.7% (active)
O=C(CCc1ccccc1)Nc1cccc(-c2nnc(-c3ccco3)o2)c1 | 69.8% (active)
CC(C)(C)C(=O)Nc1cccc(-c2ccc[nH]2)n1 | 71% (active)
COc1ccccc1N1N=C(c2cccs2)CC1c1ccccc1 (stereo not drawn) | 46.6% (active)
COc1ccc(-n2cc(CN(C)Cc3n[nH]c(=O)[nH]3)c(-c3cccc(F)c3)n2)cc1 | 37.4% (active)
O=C(CN1C(=O)c2cccc3cccc(c23)C1=O)N1CCCCC1 | 53.9% (active)
Cc1c(CCC(=O)O)c(=O)oc2cc(OCc3ccc(Br)cc3)ccc12 | 1.56%
COc1ccc2sc(-c3ccc(N(C)C)cc3)c(-c3ccc4cc[nH]c4c3)c2c1 | 55.2% (active)
CC1(C(=O)NCc2ccco2)Cc2c(-c3ccc4c(c3)OCO4)ccnc2O1 (stereo not drawn) | -4.87%
N#Cc1c(N)n(CCOC(=O)c2ccc(Cl)cc2)c2nc3ccccc3nc12 | 27.5% (active)
Cc1ccc(-c2nc3ccccc3[nH]c2=O)cc1 | 61.1% (active)
CC1(C)CC(=O)c2cc(OCC(=O)NCC3CCCO3)ccc2O1 (stereo not drawn) | -4.8%
CC(C)(C)Nc1c(-c2cccs2)nc2ccccn12 | 114% (active)
Fc1ccc(N2N=C(c3cccs3)CC2c2ccco2)c(F)c1 (stereo not drawn) | -3.03%
CS(=O)(=O)Nc1ccc(C2=NN(S(C)(=O)=O)C(c3cccs3)C2)cc1 (stereo not drawn) | -3.93%
CCOC(=O)CSc1nc2c(c(=O)n(Cc3ccccc3Cl)c(=O)n2C)n1C | 28.5% (active)
CCN(CC)CCCNC(=O)c1cc2c(=O)[nH]c3ccc(C)cc3c2s1 | 98.2% (active)
O=C(Nc1cccc2ccccc12)N1CCN(Cc2ccc3c(c2)OCO3)CC1 | 34.8% (active)
c1cc(-c2ccc3[nH]ccc3c2)n2ccnc2c1 | 62.4% (active)
COCCCNC(=S)N(CCN(C)C)Cc1cc2cc3c(cc2[nH]c1=O)OCCO3 | 41% (active)
Cc1nn(C)c(Oc2ccccc2)c1CCNS(=O)(=O)c1ccc(F)cc1 | 124% (active)

Compound | inhibition
CCCCNc1c(-c2cccc(Sc3ccc(OC)cc3)c2)nc2ccccn12 | 32.5% (active)
CCN(C(=O)Nc1cccc2ccccc12)c1ccccc1 | 118% (active)
Cc1ccc(C2Nc3cccc4cccc(c34)N2)cc1 | 137% (active)
Cc1ccc2nc(-c3ccco3)c(Cc3cccc(Cl)c3)n2c1 | 63.6% (active)
COc1cccc2sc3cc(NCC[C@@H]4CCCN4C)ccc3c(=O)c12 | 69.2% (active)
COc1ccc2[nH]c3c(=O)n(Cc4ccco4)cnc3c2c1 | -2.61%
COc1ccc(-c2nc3cc(C)ccn3c2NC2CCCCC2)cc1SC1CCCCC1 | 41.2% (active)
CC[C@@H]1Cc2cc(O)ccc2C2=C1c1ccc(O)cc1C[C@H]2CC | 79.8% (active)
CCc1cc(=O)oc2cc(C)cc(OCC(=O)N3CCC[C@@H]3C(=O)O)c12 | 54.6% (active)
CCc1c(C)c2ccc(OC3CCCCC3=O)cc2oc1=O (stereo not drawn) | 78% (active)
CCC(=O)Nc1ccc2nn(-c3ccc(F)cc3)nc2c1 | 70% (active)
O=C1OCCN1C(=O)[C@H]1[C@H](c2ccc(F)cc2)C(c2ccccc2)=NN1c1ccc(Br)cc1 | 38.6% (active)
O=C(NCCN1CCOCC1)c1ccc2c(c1)N(Cc1ccc(Cl)cc1)CCS2 | 48.2% (active)
CCc1cc(=O)oc2c(C)c(OCC(=O)N3CC[C@@]4(O)CCCC[C@H]4C3)ccc12 | 99.4% (active)
CCc1c(C)nc2cc(C)[nH]n2c1=O | 41.7% (active)
Cc1cc(OCC(=O)NCC(O)c2ccccc2)c2c(C)c(C)c(=O)oc2c1 (stereo not drawn) | 187% (active)
O=C(Nc1nncs1)c1ccccc1NS(=O)(=O)c1cccs1 | 115% (active)
Cc1cc(OCc2cc(C(=O)O)oc2C)c2c3c(c(=O)oc2c1)CCCC3 | 89.5% (active)
CCCCC(NS(=O)(=O)c1ccc(C)cc1)C(=O)Oc1ccc2c3c(c(=O)oc2c1)CCC3 (stereo not drawn) | 68.4% (active)
COC(=O)c1noc(C)c1-c1ccnn1C(=O)c1ccc(Cl)cc1 | 38.9% (active)
COCc1cc(=O)n2[nH]c(C)c(-c3ccccc3)c2n1 | 39.7% (active)
